This is part of a sample that, as a whole, favours compounds with a hit. Of some 83,000 tested, about 20% had one in any assay.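 Activity criterion: percent growth below 10, measured after cells in 96-well plates were exposed to a single compound concentration for 48 hours.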 Active and inactive are the calls of the source.
How the values were obtained:
[1] = test system: UACC-62 melanoma; assay: NCI-60 one-dose screen, 48 h (100 = growth as untreated, 0 = no growth, -100 = all killed); settings: 100 µM
[2] = test system: TK-10 renal; assay: as above; settings: 100 µM

SMILES | growth [1] | growth [2]
COc1cc([C@@H]2c3cc4c(cc3[C@@H](Nc3ccc(NC(=O)c5cc([N+](=O)[O-])cn5C)cc3)[C@H]3COC(=O)[C@H]23)OCO4)cc(OC)c1O | -35.1% (active) | -28.8% (active)
C=C1C(=O)OC2CC1C(OC(C)=O)C/C(C)=C/CC/C(C)=C\CCC2(C)O (centres undefined) | -94.6% (active) | -98.1% (active)

Source: PubChem BioAssay (NCI)
